This is an account of results in PubChem BioAssay (EPA / NIEHS).

The source made the active and inactive calls. The calls were made as follows: active = hit-call score of the fitted dose curve at least 0.9, where 1 is the maximum; inactive = score below 0.9.

A short description of the test: ATG_Sox_CIS: Attagene CIS-FACTORIAL HepG2 Assay for human SRY-box transcription factor (SOX) (AID 2282960). As to conditions: HepG2 Attagene cis-factorial SOX reporter, mRNA; actives raise or lower the signal. The protocol:
ATG_CIS is a cell-based, multiplexed-readout assay that uses HepG2, a human liver cell line, with measurements taken at 24 hours after chemical dosing in a 24-well plate.ATG_Sox_CIS is one of 52 assay component(s) measured or calculated from the ATG_CIS assay. It is designed to make measurements of mRNA induction, a form of inducible reporter, as detected with fluorescence intensity signals by Reverse transcription polymerase chain reaction (RT-PCR) and Capillary electrophoresis technology.Data from the assay component ATG_Sox_CIS was analyzed into 1 assay endpoint. This assay endpoint, ATG_Sox_CIS, was analyzed with bidirectional fitting relative to DMSO as the negative control and baseline of activity. Using a type of inducible reporter, measures of mRNA for gain or loss-of-signal activity can be used to understand the reporter gene at the transcription factor-level as they relate to the gene SOX1. Furthermore, this assay endpoint can be referred to as a primary readout, because this assay has produced multiple assay endpoints where this one serves a reporter gene function. To generalize the intended target to other relatable targets, this assay endpoint is annotated to the dna binding intended target family, where the subfamily is HMG box protein.
Human liver HepG2 cells are transiently transfected with multiple reporter transcription units (MRTUs) in 6-well plates using FuGene 6 reagent (Roche; 3 ml FuGene/1 mg DNA). The MRTU constructs are regulated by a cis-regulating element (promoter). […] A major difference between the CIS and TRANS system is that in CIS activities of endogenous TFs are measured, whereas the TRANS assay evaluates changes in activities of exogenous, chimeric NR-Gal4 proteins. […] At the end of 24 hour incubation, total RNA was isolated using TriZol reagent (Invitrogen). The isolated RNA is then reverse-transcribed using oligo(dT) primer and Mo-MLV reverse transcriptase (Invitrogen) with DNAse I (Ambion) treatment for 30 min. The one-tenth of the produced cDNA was amplified by PCR using Taq DNA polymerase (Invitrogen) and two reporter sequence-specific primers. The PCR products were fluorescently labeled by primer extension with 6-arboxyfluorescein (6-FAM) 5'-labeled reporter sequence-specific primer (2 min at 95 C, 20 s at 68 C and 10 min at 72 C) and these products were digested with 5U of HpaI (New England Biolabs) for 2h at 37 C. The fragments were purified using Qiaquick PCR columns (Qiagen), analyzed on an ABI 3130xL genetic analyzer (Applied Biosystems) with peak positions identified by using a set of X-rhodamine (ROX)-labeled MapMarker1000 molecular weight standards (BioVentures). The raw capillary electrophoresis data was processed using Attagraph software (Attagene).
As for `On1ccccc1=S`, the compound was classed as inactive.

Regarding `CCCCCCc1ccc(O)cc1O`, the compound was called inactive.

Turning to `CCCCCCCCO`, the compound was called inactive.

In the case of `Cc1ccc(S(=O)(=O)O)cc1C`, the result was inactive.

Regarding `CCOC(=O)CC(CC(=O)OCC)(OC(C)=O)C(=O)OCC`, the compound was called inactive.

As to `CC[C@H]1CC[C@H](NCc2cc3c(cc2OC)[C@H]2C[C@H]2C(=O)N3C)[C@H](c2ccccc2)N1`, the call was inactive.

In the case of `Cc1ccc(C)c(O)c1`, the compound was called inactive.

For the compound `Cn1c(=O)cc(Oc2ccc(F)cc2F)c2cnc(NCC(C)(C)O)nc21`, the compound was classed as inactive.

As to `COc1ccc2sc(C(=O)Nc3nnn[nH]3)c(OC(C)C)c2c1`, the call was inactive.

Regarding `CN(C)c1ccc(N=NS(=O)(=O)O)cc1`, the compound was classed as inactive.

As a reminder, the AC50 is the midpoint of the concentration-response curve, whichever way the signal moves. For `CC(C)c1cccc(C(C)C)c1N1C(=O)c2ccc(O)cc2C1=O`, the AC50 is 122 µM (active).

As for `CCCCCCCCCCCCCCCO`, the result was inactive.

In the case of `O=C(CCCCCCCCc1cccnc1)N1CCC(C=C(c2ccccc2)c2ccccc2)CC1`, the result was inactive.

Turning to `O=C(O)c1cc(N=Nc2ccc(S(=O)(=O)Nc3ccccn3)cc2)ccc1O`, the call was inactive.

Consider `CC(C)(O)c1coc(S(=O)(=O)NC(=O)Nc2c3c(cc4c2CCC4)CCC3)c1`, for which the call was inactive.

For the compound `Cn1c(=O)c2c(ncn2C)n(C)c1=O`, the call was inactive.

For the compound `CC(=O)OC[C@H]1O[C@@](COC(C)=O)(O[C@H]2O[C@H](COC(C)=O)[C@@H](OC(C)=O)[C@H](OC(C)=O)[C@H]2OC(C)=O)[C@@H](OC(C)=O)[C@@H]1OC(C)=O`, the compound was classed as inactive.

In the case of `CC1=CC(=O)CC(C)(C)C1`, the call was inactive.

On to `COCCOCCOCCOC`, for which the compound was called inactive.

Consider `CNS(=O)(=O)c1cc(C(=O)N2CCC(CCN3C4CCC3CC(n3c(C)nc5ccccc53)C4)(c3cccc(F)c3)CC2)c(Cl)cc1F` (stereo not given), for which the call was inactive.

As to `CC(C)=CCCC(C)CCO` (stereo not given), the compound was called inactive.

In the case of `CC[C@H]1OC(=O)[C@H](C)[C@@H](O[C@H]2C[C@@](C)(OC)[C@@H](O)[C@H](C)O2)[C@H](C)[C@@H](O[C@@H]2O[C@H](C)C[C@H](N(C)C)[C@H]2O)[C@](C)(O)C[C@@H](C)C(=O)[C@H](C)[C@@H](O)[C@]1(C)O`, the result was inactive.

For the compound `O=C(O)c1cccc(N(Cc2cccnc2)c2ccc(OC(F)F)c(OC(F)F)c2)c1`, the result was inactive.

On to `O=c1n(CC2CO2)c(=O)n(CC2CO2)c(=O)n1CC1CO1` (stereo not given), for which the AC50 is 65.2 µM (active).

With `CC(C)=CCC/C(C)=C/CO`, the compound was classed as inactive.

In the case of `CCOc1cccc(-n2cc(C(=O)N3CCN(c4cc(C(=O)O)c5ccccc5c4)CC3)nc2-c2ccc(C)cc2)c1`, the call was inactive.

As to `Cc1c(-c2cccnc2)c2ccccc2n1CCCCC(=O)O`, the result was inactive.

Turning to `Nc1cccc(N)c1`, the compound was classed as inactive.

Turning to `COC(=O)CC(=O)OC`, the compound was classed as inactive.

In the case of `CCCCC(CC)COC(=O)CCCCCCCCC(=O)OCC(CC)CCCC` (stereo not given), the call was inactive.

Take `O=C1CCCCCN1`: the compound was classed as inactive.

Turning to `Cn1cnc([N+](=O)[O-])c1Sc1ncnc2nc[nH]c12`, the outcome was inactive.

On to `CCOC(=O)c1ccc(C2CCC(NC[C@H](O)COc3ccc(O)c(NS(C)(=O)=O)c3)CC2)cc1` (stereo not given in full), for which the result was inactive.

Consider `CCNc1ccccc1`, for which the result was inactive.

For the compound `Cc1ccc(N)cc1O`, the result was inactive.

Take `CC(C)CC(C)(O)C#CC(C)(O)CC(C)C` (stereo not given): the compound was called inactive.

Turning to `O=C(O)CC(O)C(=O)O` (stereo not given), the call was inactive.

As for `CCOC(=O)COc1ccc2c(c1)CC(NCC(O)c1cccc(Cl)c1)CC2` (stereo not given), the outcome was inactive.

In the case of `CN(C)c1ccc(Cc2ccc(N(C)C)cc2)cc1`, the call was inactive.

Take `O=C1CCC(N2C(=O)c3ccccc3C2=O)C(=O)N1` (stereo not given): the compound was called inactive.
